Our source for the Potency and activity change, negative = inhibition values is PubChem BioAssay (NCATS).

Each structure is given as a SMILES string. Records with an inconclusive call do not appear. Entries that show only a call come without a potency. Activity calls are given as the source filed them. Calls follow the shape of the dose curve; as a rule, active = well fitted inhibition curve with a large enough effect; inconclusive = small, poorly fitted or top-dose-only effect; inactive = flat fitted curve, though single readings scatter. Where a SMILES comes first, the peptide text is derived from it.

The test deals with Zika virus NS2B-NS3 protease. Put plainly: Primary screen GU AMC qHTS for Zika virus inhibitors (AID 1347154). Also: nearly all actives have a fitted effect of over 70% in size. The following applies: Zika NS2B-NS3 unlinked protease, AMC fluorogenic substrate; series mostly up to 54.1 µM. The method, boiled down: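 Unlinked Zika NS2B hydrophilic domain–NS3 protease complex at 25 nM in 10 mM Tris-HCl pH 8.0, 0.01% Tween 20, with an AMC peptide substrate. Fluorescence change (340/450 nm) over 15 min at room temperature, normalized to controls, fitted to 4-parameter Hill.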
On to `Cc1ccc(CCn2c3c(c4cc(Cl)ccc42)CN(C)CC3)cn1`, for which the Potency entry is “inactive”.

As for `O=C(NN1CCCC1)NS(=O)(=O)c1ccc(Cl)cc1`, the Potency entry was “inactive”.

On to `Nc1ncnc2c1ncn2Cc1c(F)cccc1Cl`, for which the Potency result is “inactive”.

Regarding `COc1cc(OC)nc(O[C@H](C(=O)O)C(OC)(c2ccccc2)c2ccccc2)n1`, the Potency result was “inactive”.

Take `O=C(C1CCCCC1)N1CC(=O)N2CCCc3ccccc3C2C1` (stereo not drawn): the Potency entry is “inactive”.

As to `CCN(CC)CCOc1ccc(/C(=C(\Cl)c2ccccc2)c2ccccc2)cc1`, the Potency result was “inactive”.

`CC(C)C[C@@H]1[C@H](c2ccccc2)OC(=O)N1CCCN1CCCCCC1`: the Potency entry is “inactive”.

In the case of `CC(=O)N[C@@H](CO)C(=O)N[C@@H](CC(=O)O)C(=O)N[C@@H](CCCCN)C(=O)N1CCC[C@H]1C(=O)O` (Ac-SDKP-OH), the Potency entry is “inactive”.

On to `CCOc1ccc(NS(=O)(=O)c2ccc(N)cc2)nn1`, for which the Potency entry was “inactive”.

`COc1ccc2c(c1)c(CC(=O)OC/C=C(\C)CC/C=C(\C)CCC=C(C)C)c(C)n2C(=O)c1ccc(Cl)cc1`: the Potency result is “inactive”.

As to `CCOC(=O)NNc1nncc2ccccc12`, the Potency entry is “inactive”.

Regarding `CC(=O)OCC[N+](C)(C)C`, the Potency result was “inactive”.

As for `Nc1c(I)cc(I)c(C(=O)N(CCC(=O)O)c2ccccc2)c1I`, the Potency entry was “inactive”.

As for `NCC[C@H](O)C(=O)N[C@@H]1C[C@H](N)[C@@H](O[C@H]2O[C@H](CN)[C@@H](O)[C@H](O)[C@@H]2O)[C@H](O)[C@@H]1O[C@H]1O[C@H](CO)[C@@H](O)[C@H](N)[C@@H]1O`, the activity change, negative = inhibition is -0.909% [at 0.59 µM] (inactive).

Consider `CN1CCC(Nc2ncc3ncnc(Nc4ccc(F)c(Cl)c4)c3n2)CC1`, for which the Potency entry is “inactive”.

Take `NS(=O)(=O)c1cc(C(=O)NN2C[C@H]3[C@H]4CCC(C4)[C@H]3C2)ccc1Cl`: the Potency entry is “inactive”.

In the case of `COC(=O)c1cc(Cl)c(NC(C)=O)cc1OC`, the Potency entry was “inactive”.

As for `CCCc1ccc(OCC(=O)N2CCN(C(=O)COc3ccc(CCC)cc3OC)CC2)c(OC)c1`, the Potency entry is “inactive”.

For `Clc1ccc2c(c1)Nc1ccccc1S2`, the Potency entry is “inactive”.

Take `CC(C)(C)c1ccc(C(=O)CCCCl)cc1`: the Potency entry was “inactive”.

`COC(=O)c1cc(S(N)(=O)=O)ccc1OC`: the Potency entry is “inactive”.

In the case of `OCc1cccnc1`, the Potency entry is “inactive”.

As to `C[C@H](CN1CCCC1)C(=O)c1ccc(C(F)(F)F)cc1`, the Potency result is “inactive”.

Consider `Cc1cccc(C)c1NC(=O)c1ccc(N)cc1`, for which the Potency entry is “inactive”.

For `CC(=O)O[C@H]1CC[C@@]2(C)C(=CC[C@@H]3[C@@H]2CC[C@]2(C)C(C(C)=O)=CC[C@@H]32)C1`, the Potency result was “inactive”.

Regarding `COc1cc2c(cc1OC)C(=O)CC2`, the Potency entry is “inactive”.

Take `Cc1ccc2ccc(Cl)cc2n1`: the Potency result was “inactive”.

As to `Cc1ccc(Cl)c(OCC(O)CNC(C)(C)C)c1` (stereo not drawn), the Potency result was “inactive”.

Regarding `CC(=O)Nc1c(I)c(NC(C)=O)c(I)c(C(=O)O)c1I`, the Potency result is “inactive”.

Turning to `CC(=O)[C@H]1CC[C@H]2[C@@H]3C=CC4=CC(=O)CC[C@@]4(C)[C@@H]3CC[C@]12C`, the Potency entry is “inactive”.

On to `CCCCC(O)/C=C(C)/C=C/C=C/C(=O)N1CCCC1=O` (stereo not drawn), for which the Potency entry was “inactive”.

As to `C[C@@H](O[C@H]1OCCN(Cc2n[nH]c(=O)[nH]2)[C@H]1c1ccc(F)cc1)c1cc(C(F)(F)F)cc(C(F)(F)F)c1`, the Potency entry was “inactive”.

On to `CC(CC1c2ccccc2CCc2ccccc21)CN(C)C` (stereo not drawn), for which the Potency result is “inactive”.

`C/C(=N\O)[C@@H](C)NCC(C)(C)CN[C@H](C)/C(C)=N/O`: the Potency result is “inactive”.

On to `CCOC(=O)[C@H](CCc1ccccc1)N[C@@H](C)C(=O)N(CC(=O)O)C1Cc2ccccc2C1`, for which the Potency entry is “inactive”.

For the molecule `CCCCC(CC)COC(=O)c1ccccc1C(=O)O` (stereo not drawn), the Potency entry is “inactive”.

For `CC1CCCCN1CCCOC(=O)c1ccc(OC2CCCCC2)cc1` (stereo not drawn), the Potency entry is “inactive”.

With `COc1ccc(/C(C)=C/C(=O)O)c(OC)c1`, the Potency result was “inactive”.
